Only a selection was taken, and hits are over-represented in it overall.
AMA1-RON2 inh: AMA1-RON2 (P. falciparum) interaction inhibition | AlphaScreen AMA1-biotinylated RON2 peptide binding | Potency, µM (titrated, usually from 58.2 µM), inactives show top-dose activity change, negative = inhibition, most hits filed as inhibitors | 360,000 tested, 0.2% active; active = well fitted inhibition curve with a large enough effect; inconclusive = small, poorly fitted or top-dose-only effect; inactive = no such curve, though single readings can be large or run the other way;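 also: potency is read from the fitted curve at half-maximal effect; 0% = vehicle wells and -100% = peptide control; nearly all actives have a fitted effect of over 45% in size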
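AMA1 (3D7) with his tag at 25 nM final met compounds first, then biotinylated RON2 peptide at 25 nM; detection used donor plus acceptor beads, 10 µg/mL apiece, read by AlphaScreen after 30 min at room temperature.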
Shiga toxin inh: blocks Shiga toxin action in Vero cells. AID 2315. 290,000 tested, 9.2% active. Vero cells, Shiga toxin protein synthesis inhibition reporter. inhibition, % at 38.7 µM; in the data active = inhibition mostly above about 28%, no sharp cut-off; inactive = mostly below about 43%; also: 0% is about no effect
LASV entry inh: Lassa virus entry inhibition; Potency, µM (top dose mostly 37.9 µM), inactives show at the highest dose activity change, negative = inhibition, usual class: inhibitors; Lassa virus pseudotype entry inhibition, cell reporter; 300,000 tested, 1.2% active; calls by dose curve; tested in HEK293 cells; also: potency is read from the fitted curve at half-maximal effect; % is scaled to controls: 0 for no effect and ±100 for the full control effect; nearly all actives have a fitted effect of over 50% in size
Marburg entry inh: inhibitors of Marburg virus binding or cell entry | Marburg virus pseudotyped entry inhibition, cell reporter | Potency, µM (doses to about 37.8 µM), without a hit: top-dose activity change, negative = inhibition, most hits filed as inhibitors | 300,000 tested, 1.8% active | AID 540276; calls by dose curve; tested in HEK293 cells; also: potency is read from the fitted curve at half-maximal effect; % is scaled to controls: 0 for no effect and ±100 for the full control effect
CHX counter: affects cycloheximide protein synthesis inhibition readout, counter-screen | cell reporter, cycloheximide protein synthesis inhibition counterscreen | max response, % | 300,000 tested, 12% active; in the data active = max response mostly above about 13%, no sharp cut-off; inactive = mostly below about 14%; also: read at 38.3 µM for the half of the compounds with a filed dose; 0% is about no effect
Numbers without * were called inactive; ? = inconclusive; / = not tested or not shown; [ ] = another dose, or the depositor's remark.

SMILES	AMA1-RON2 inh	Shiga toxin inh	LASV entry inh	Marburg entry inh	CHX counter
CCOC(=O)C1CCN(c2c(Nc3ccc4c(c3)OCCO4)c(=O)c2=O)CC1	0%	88*	-2%	4%	60*
Cc1ccc2cc(C(c3nnnn3Cc3ccccc3)N3CCN(c4ccccc4)CC3)c(=O)[nH]c2c1 (stereo not given)	-24%	-21	-19%	21µM*	-5
CS(=O)(=O)Nc1cccc(C2=NN(C(=O)CCCC(=O)O)C(c3cccs3)C2)c1 (stereo not given)	-3%	-6	8%	23%	10
COc1ccc(C)cc1NC(=O)c1cc2ccccn2n1	/	/	20%[46.1 µM]	/	/
Nc1nonc1NN=C1CCCCC1	-9%	77	/	-2%	12*
CN(C)S(=O)(=O)c1ccc(C(=O)OCc2ccc(C#N)cc2)cc1	4%	-3	-4%	1%	-3
O=C1c2ccccc2-c2ccc(C(=O)N3CCOCC3)cc21	15%	13	2%	2%	22*
CC(/C=C/c1ccccc1)=N/NC(=O)C(O)c1ccccc1 (stereo not given)	-1%	45*	-14%	14%	10
CCC(OC(=O)C1=Cc2ccccc2OC1)C(=O)NCc1ccco1 (stereo not given)	4%	17	/	/	7
O=C(O)C1CCN(C(=O)CCN2C(=O)S/C(=C\c3ccccc3)C2=O)CC1	5%	-5	/	/	14
COc1ccc(NC(=O)N2CCC(c3nc4ccccc4[nH]3)CC2)cc1	-5%	-4	-1%	-2%[46.1 µM]	10
NC(=O)c1ccc(N=Cc2c(O)ccc3ccccc23)cc1	11%	/	3%[46.1 µM]	?	/
CSc1ccccc1NC(=O)COc1ccc2c(c1)OCO2	78%	/	/	/	/
Nc1cccc2c1C(=O)N(CCOc1ccc(F)cc1)C2=O	11%	140*	?	?	54*
c1ccc(CCNc2ccccc2)cc1	/	31	/	/	21*
C/C=C\c1ccccc1OCc1ccc(C(=O)O)o1	/	/	/	11%[46.1 µM]	/
Cc1cc(C)n(CC(O)COc2ccccc2[N+](=O)[O-])n1 (stereo not given)	16%	29	22%	?	28*
CCOC(=O)c1c(C)oc2nc(C)nc(NCc3cccc(Cl)c3)c12	/	/	17%[46.1 µM]	/	/
CCOC(=O)Cc1csc(NC(=O)c2cccs2)n1	3%	30	3%	11%	24*
COc1ccc(C(Nc2ccccn2)c2c(NC(=O)c3ccco3)sc(C)c2C)cc1OC (stereo not given)	-21%	26	-36%	-15%	22*
CN1Cc2sc(NC(=S)NC(=O)c3ccccc3)c(C#N)c2CC1(C)C	-21%	56	?	?	47*
Cc1cc(NC(=S)N(Cc2ccc(Br)cc2)Cc2ccc(C(=O)O)cc2)ccc1Cl	5%	0	?	-6%[14.2 µM]	-2
CC(=O)c1ccccc1NC(=O)c1ccc(N2CCCC2=O)cc1	0%	/	11µM*	5%[46.1 µM]	/
CCCCN1CCCCC1(C)C(=O)NCc1cccc(OC)c1 (stereo not given)	5%	/	/	/	/
O=C(N/N=C/C1=C(N2CCOCC2)C(=C\c2ccccc2)/CC1)Nc1ccccc1	?	-4	-5%	?	-2
SMILES	AMA1-RON2 inh	Shiga toxin inh	LASV entry inh	Marburg entry inh	CHX counter
O=C(COc1ccc2ccccc2c1Br)Nc1cccnc1	14%	138*	/	/	37*
Cc1ccc(NC(=S)NC(=O)C2CC2)cc1Cl	18%	53*	/	/	28*
Oc1c(C(c2cccc(Cl)c2)N2CCOCC2)sc2nc(-c3ccco3)nn12 (stereo not given)	/	/	14%[46.1 µM]	/	/
O=C(Nc1ccc(Cl)c(Cl)c1)Nc1ccccn1	-3%	66*	/	/	46*
CCOc1ccc(/C=N/NC2=NCCCCC2)cc1	-14%	27*	0%[46.1 µM]	17%[46.1 µM]	19*
CCOC(=O)C1CCN(C(=O)CNC(=O)c2nn(-c3ccc(OC)c(Cl)c3)c(=O)c3ccccc23)CC1	-5%	35	?	?	25*
Cc1c(C(=O)NCc2ccccn2)sc2nc(-c3ccccc3)cn12	14%	20*	/	/	29*
Nc1cc(OC(=O)c2ccc(F)cc2)nn1S(=O)(=O)c1ccc(F)cc1	12%	-3	2µM*	-7%[46.1 µM]	-3
COc1ccc(CNC(=S)Nc2cccc(OC)c2)cc1	-2%	9	?	?	-3
O=C(NCc1ccc(Cl)cc1)c1cnc2sc(N3CCCCCC3)nn2c1=O	/	/	1%[46.1 µM]	/	/
CC(=O)c1ccc(N2CCN(c3ccccc3O)CC2)c([N+](=O)[O-])c1	-21%	2	11%	?	6.0*
O=C(CSc1nc(-c2ccncc2)nn1CC(=O)N1CCCCC1)NC1CCCC1	3.8µM*	-3	24%	9%	-1
CCOC(=O)Nc1nnc(-c2ccc(OC)cc2)s1	1%	38	-2%	?	24*
O=c1c(Br)c(NCc2ccccc2)cnn1-c1ccc(F)cc1	64%	40*	?	?	26*
Cc1[nH]c2ccc(F)cc2c(=O)c1SC(F)(F)C(F)C(F)(F)F (stereo not given)	3%	-12	-28%	-14%	-2
CCOC(=O)Nc1ccc2c(c1)N(C(=O)CCN(CC)CC)c1ccccc1S2=O (stereo not given)	0%	-7	18µM*	?	6
CCOC(=O)CSc1nc(C(C)(C)C)cc(C(F)(F)F)c1C#N	35%	-31	21%	?	-2
CC(=O)N1CC2=C(CCCC2)C(C)CC12CCCCC2 (stereo not given)	/	/	/	-18%	/
O=C(c1cc(-c2cccc(O)c2)on1)N1CCCCCC1	-2%	112*	?	?	37*
Cc1cccc(-c2nc3ccccc3c(=O)n2-n2cccc2)c1	6%	-11	-19%	-17%	-3
NC(=O)COC(=O)c1ccc(-c2ccc(O)cc2)cc1	-7%	17	/	/	9
Cc1ccc(N/N=C(\C#N)C(N)=S)c(C)c1	-1%	41	10%	-1%[46.1 µM]	13*
O=C1NN(c2ccccc2)C(=O)C1=Cc1ccccc1	-3%	/	/	/	/
Cn1cc(Cl)c(/C(N)=N/OC(=O)c2ccccc2C(F)(F)F)n1	-4%	91*	/	/	50*
CN(C)C(=O)Oc1ccnc2cc(Cl)ccc12	4%	-2	14%	1%[46.1 µM]	2
SMILES	AMA1-RON2 inh	Shiga toxin inh	LASV entry inh	Marburg entry inh	CHX counter
COc1cccc(NC(=O)CSC2=Nc3ccccc3C3=NC(CC(=O)NCCc4ccccc4)C(=O)N23)c1 (stereo not given)	/	/	-19%[46.1 µM]	/	/
CCCCOc1ccc(C2=CSC3=NCCN23)cc1[N+](=O)[O-]	-3%	2	-27%	22µM*	-2
Cc1ccc(C(=O)NCCn2ccc3ccccc32)cc1[N+](=O)[O-]	-3%	80*	-25%	?	35*
COc1ccc(N2CCN(Cc3nc4c(c(=O)[nH]c(=O)n4C)n3Cc3ccccc3F)CC2)cc1	/	/	7%[46.1 µM]	10%[46.1 µM]	/
O=C(NCCN1CCOCC1)c1cc(-c2ccccc2)on1	-7%	74*	8%	12%	22*
COc1cc(OC)c(OC)cc1CNC(=O)c1ccc(COc2ccccc2)cc1	-12%	28	10%[46.1 µM]	-18%[46.1 µM]	21
COc1ccccc1C(=O)NNC(=O)c1cc2ccccc2cc1O	96%	/	/	/	/
Fc1ccc(CN2CCN3CCCC3C2C2CCCCC2)cc1F (stereo not given)	0%	-15	13µM*	?	-5
COC(=O)CN1C(=O)C(O)(CC(=O)c2ccc(C)cc2)c2ccccc21 (stereo not given)	-2%	16	-5%	35%	-3
CN(C)c1ccc(CNC(=O)C2CCN(S(=O)(=O)c3ccc4c(ccn4C)c3)CC2)cc1	/	/	5%[46.1 µM]	/	/

Bioassay records deposited in PubChem BioAssay by National Center for Advancing Translational Sciences (NCATS).
